{"source": "ChEMBL document CHEMBL1157539", "about": "“Thousands of chemical starting points for antimalarial lead identification” (Nature, 2010)", "note": "In all, about 13,000 compounds were measured (“IFI”: median about 4, highest 2% from about 17 on). The sample holds the highest values, similar compounds and a random draw of the others, so the mix is not that of the screen.", "data": [{"assay": "GSK_TCMDC: Inhibition Frequency Index (IFI). The number of non-kinase HTS assays where a compound showed > 50 % inhibition, expressed as a percentage of the number of such assays in which the compound was tested", "type": "functional", "units": {"IFI": "%"}, "values": [{"smiles": "CCCCCNC(=N)c1ccc(OCCCCCOc2ccc(C(=N)NCCCCC)cc2)cc1", "IFI": 5}, {"smiles": "CS(=O)(=O)CCNCc1nc(-c2ccc3c(Nc4ccc(F)c(O)c4)ccnc3c2)cs1", "IFI": 3.73}, {"smiles": "COc1ccccc1NC(=O)c1cc(C(=O)c2cc(Cl)ccc2O)cn(-c2ccccc2OC)c1=O", "IFI": 0.97}, {"smiles": "CN(C)/C(=N/C(=N)NCc1ccc(Cl)c(Cl)c1)NCCCCCCN/C(=N\\C(=N)NCc1ccc(Cl)c(Cl)c1)N(C)C", "IFI": 11.8}, {"smiles": "CN1CCN(c2nc(NCCc3ccc(O)cc3)nc(NCc3ccccc3-c3ccc(C(F)(F)F)cc3)n2)CC1", "IFI": 11.8}, {"smiles": "CCCCCCN1CCCN(Cc2ccc(C(=O)Nc3ccc(CC)cc3)cc2)CC1", "IFI": 13.5}, {"smiles": "CC(C)COc1ccc(Cl)cc1Cc1ccc(-c2nc3ccc(C(F)(F)F)cc3[nH]2)o1", "IFI": 11.3}, {"smiles": "COc1ccc2ccccc2c1CCCCN1CCN(CC(c2ccc(F)cc2)N2CCN(C(C)C)CC2)CC1", "note": "(centres undefined)", "IFI": 14.7}, {"smiles": "COc1ccc(-c2ccc(NC(=O)c3cccc(Cl)c3)cc2)cc1CN1CCN(C)CC1", "IFI": 7.84}, {"smiles": "CC(C)CCCC(C)(C)NC[C@@H](O)[C@H](Cc1ccccc1)NC(=O)c1cccc(CCC2CC2)c1", "IFI": 22.4}, {"smiles": "COc1cccc(-c2cccc(-c3ccc(NC(=O)c4ccc([N+](=O)[O-])o4)cc3)n2)c1", "IFI": 9.52}, {"smiles": "O=C(Nc1ccc(SC(F)(F)F)cc1)Nc1ccnc2ccccc12", "IFI": 9.29}, {"smiles": "Cc1cccc(N2CCN(C3CCC(NC(=O)c4cc5ccccc5[nH]4)CC3)CC2)c1C", "note": "(centres undefined)", "IFI": 22.9}, {"smiles": "C/C=C/COc1ccc2ccccc2c1CNCCCCCCCCNCc1c(OC/C=C/C)ccc2ccccc12", "IFI": 16.6}, {"smiles": "O=C1Nc2cccc3c2C1(CCCCN1CCC(c2c(-c4ccc(F)cc4)[nH]c4ccccc24)CC1)CCC3", "note": "(centres undefined)", "IFI": 7.91}, {"smiles": "COc1ccc(CNCc2ccc(-c3cccc(-c4nc5cc(C(F)(F)F)ccc5[nH]4)c3)cc2)cc1", "IFI": 14.3}, {"smiles": "Cc1cc(N[C@@H](CC(C)C)C(=O)NCc2cccc(F)c2)nc(NCCc2ccccc2)n1", "IFI": 17.1}, {"smiles": "Cc1ccc(C(=O)Nc2ccc(F)cc2)cc1-c1nc(NC2CC(C)(C)NC(C)(C)C2)nc2c1ccc(=O)n2-c1c(F)cccc1F", "IFI": 10.9}, {"smiles": "COc1ccc2c(c1CCNCCCCNCCc1c(OC)ccc3c1CCCC3)CCCC2", "IFI": 18.3}, {"smiles": "CCCc1cc(C(C)=O)ccc1OCCCON1C(=N)N=C(N)NC1(C)C", "IFI": 3.68}, {"smiles": "CCCCNc1cc(C)nc(NCc2ccccc2)n1", "IFI": 9.72}, {"smiles": "CS(=O)(=O)CCNCc1nc(-c2ccc3c(=O)[nH]cnc3c2)cs1", "IFI": 22.6}, {"smiles": "Cc1nc(Nc2ccc(F)cc2)nc(N2CCc3cc(O)ccc3C2C)c1C", "note": "(centres undefined)", "IFI": 8.63}, {"smiles": "CC(Sc1nnc(-c2cccs2)[nH]1)C(=O)c1c[nH]c2ccccc12", "note": "(centres undefined)", "IFI": 1.92}, {"smiles": "O=C(Nc1cccc(Cl)c1)c1cnc(N2CCN(c3ccncc3)CC2)c(Cl)c1", "IFI": 16.7}, {"smiles": "N#Cc1cccc(NC(=O)Nc2ccc(-c3cccc(-c4nc5cc(F)ccc5[nH]4)c3)cc2)c1", "IFI": 4.04}, {"smiles": "COCCN1CCN(Cc2ccc(-c3ccc(-c4nc5cccc(C)c5[nH]4)s3)cc2)CC1", "IFI": 6.86}, {"smiles": "COc1ccc(Cc2cccc(C(C(=O)NCc3cc(Cl)cc(Cl)c3)N3CCN(C)CC3)c2)cc1", "note": "(centres undefined)", "IFI": 7.75}, {"smiles": "NC(=O)CCC(NC(=O)CNC(=O)Nc1cccc(C(F)(F)F)c1)C(=O)O", "note": "(centres undefined)", "IFI": 19.9}, {"smiles": "Oc1ccc(CCNc2nc(NCc3ccccc3-c3ccc(F)cc3)nc(N3CCNCC3)n2)cc1", "IFI": 13.6}, {"smiles": "CCc1cc(COc2ccc(CNCCC(C)C)cc2I)c(OCc2ccccc2)c(COc2ccc(CNCCC(C)C)cc2I)c1", "IFI": 14.3}, {"smiles": "C=CCOc1ccc2ccccc2c1CNCCCCCCNCc1c(OCC=C)ccc2ccccc12", "IFI": 19.6}, {"smiles": "COc1ccc(NS(=O)(=O)c2cccc(C(=O)Nc3ccc(C(F)(F)F)cc3)c2)cc1N1CCN(CC(C)C)CC1", "IFI": 2.84}, {"smiles": "CCCOc1cc2c(cc1OCCC)C(C=Cc1ccc(Cl)cc1Cl)=NC(C)C2", "note": "(centres undefined)", "IFI": 19}, {"smiles": "Cc1cc(N[C@@H](Cc2ccccc2)C(=O)NCc2cccc(F)c2)nc(Nc2ccccc2)n1", "IFI": 4.76}, {"smiles": "O=C(Nc1cccc(C(F)(F)F)c1)Nc1ccc(Cl)c(C(F)(F)F)c1", "IFI": 16.7}, {"smiles": "COc1ccc2nccc([C@@H](O)CN3CCC(NCc4ccc5nc[nH]c(=O)c5c4)CC3)c2c1", "IFI": 0}, {"smiles": "O=[N+]([O-])c1ccc(CNCCCCCCNCc2ccc([N+](=O)[O-])c3ccccc23)c2ccccc12", "IFI": 10.3}, {"smiles": "O=[N+]([O-])c1cccc(C(Nc2ccccn2)c2ccc3cccnc3c2O)c1", "note": "(centres undefined)", "IFI": 8.74}, {"smiles": "CCN(CC)CCOc1ccc(NC(=O)c2oc3ccccc3c2C=Cc2ccccc2)cc1", "IFI": 18.5}, {"smiles": "O=C(Nc1ccc([N+](=O)[O-])cc1Cl)c1cc2ccccc2cc1O", "IFI": 12.8}, {"smiles": "CCCCOc1ccc(-c2nc3ccccc3[nH]2)cc1", "IFI": 2.14}, {"smiles": "OC(CNc1ccnc(Nc2cccc(Cl)c2)n1)c1cccc(C(F)(F)F)c1", "note": "(centres undefined)", "IFI": 13.3}, {"smiles": "COc1ccc2c(=NN=C(C)c3ccccn3)cc(C)[nH]c2c1", "IFI": 4.96}, {"smiles": "Cc1sc(NC(=O)c2ccc([N+](=O)[O-])cc2Cl)c(C(N)=O)c1C", "IFI": 0.75}, {"smiles": "OC(c1cc(C(F)(F)F)nc2c(F)cccc12)C1CCCCN1", "note": "(centres undefined)", "IFI": 0}, {"smiles": "CCOC(=O)c1ccc(NC(=O)Nc2ccc(-c3cccc(-c4nc5cc(F)ccc5[nH]4)c3)cc2)cc1", "IFI": 4.95}, {"smiles": "CC(C)N1CCC(N(Cc2ccc(-c3ccc(Cl)cc3)cc2)C(=O)Cn2c(CCc3cccc(F)c3F)nc(=O)c3ccccc32)CC1", "IFI": 7.8}, {"smiles": "COc1ccc(S(=O)(=O)Nc2ccc(C(=O)NCc3ccc(C(F)(F)F)cc3)cc2)cc1N1CCN(CC2CC2)CC1", "IFI": 20}, {"smiles": "O=C(Nc1ccc(-c2cccc(-c3nc4cc(C(F)(F)F)ccc4[nH]3)c2)cc1)c1ccoc1", "IFI": 7.08}, {"smiles": "Oc1ccc2ccccc2c1CNCCC1CCCCC1", "IFI": 2.96}, {"smiles": "Oc1ccc(CCNc2nc(NCCOc3cccc4ccccc34)nc(N3CCNCC3)n2)cc1", "IFI": 16.4}, {"smiles": "O=S(=O)(NCCN1CCCC1)c1ccc(-c2ccc(CNCc3ccccc3)cc2)cc1F", "IFI": 6.54}, {"smiles": "COc1ccc(C#Cc2ccc(-c3c(C)[nH]c(C)c(Cl)c3=O)cc2)cc1", "IFI": 0.88}, {"smiles": "Cc1ccc2[nH]c(-c3cc(-c4cccc(C#N)c4)cnc3N)nc2c1", "IFI": 7.14}, {"smiles": "O=S(=O)(NCCN1CCCC1)c1ccc(-c2cccc(CNCc3ccc(F)cc3)c2)s1", "IFI": 9.65}, {"smiles": "Nc1nc(N)c2cc(C(F)(F)F)ccc2n1", "IFI": 1.65}, {"smiles": "Oc1ccc(CCNc2nc(NCCOc3ccccc3-c3ccccc3)nc(N3CCNCC3)n2)cc1", "IFI": 20}, {"smiles": "O=C(Cn1cc(C(F)(F)F)cc(Cl)c1=O)N1CCN(S(=O)(=O)c2ccc(Cl)cc2)CC1", "IFI": 0}, {"smiles": "CC(C)(C)c1ccc(C(=O)NC2CCC(CCN3CCc4ccc(S(C)(=O)=O)cc4CC3)CC2)cc1C(F)(F)F", "note": "(centres undefined)", "IFI": 21.6}, {"smiles": "Cc1nc2ccc(-c3ccc(OC(F)(F)F)cc3)cc2c(O)c1C#N", "IFI": 1.82}, {"smiles": "CC1(C)N=C(N)N=C(N)N1OCCCCON1C(N)=NC(N)=NC1(C)C", "IFI": 1.44}, {"smiles": "CN1CCN(CCCN(Cc2cccc(-c3ccc(CNCCc4ccccc4)cc3)c2)C(=O)c2cccs2)CC1", "IFI": 11.3}, {"smiles": "CC(C)(C)c1ccc(NC(=O)c2ccc(CN3CCCN(Cc4ccc(F)cc4)CC3)cc2)cc1", "IFI": 15.6}, {"smiles": "Cc1nc(C)c(-c2ccc(S(=O)(=O)c3ccc(Cl)cc3)cc2)c(O)c1Cl", "IFI": 0.78}, {"smiles": "CO/C(=C\\C=C\\c1cc2cc(Cl)c(Cl)cc2[nH]1)C(=O)NCCCN1CCN(c2cccc(Cl)c2)CC1", "IFI": 8.27}, {"smiles": "NC(=O)c1ccc(C(=O)Nc2cccc(-c3ccc(-c4nc5cc(C(F)(F)F)ccc5[nH]4)cc3)c2)cc1", "IFI": 2.59}, {"smiles": "Cc1ccc(C(=O)Nc2ccc(Nc3ccnc4cc(-c5ccccn5)ccc34)cc2O)cc1", "IFI": 10.3}, {"smiles": "CC(C)C[C@H](Nc1ccnc(NCC2CCCCC2)n1)C(=O)NCCOc1ccccc1", "IFI": 13}, {"smiles": "CC(C)C1=C[C@H]2C[C@]3(C4OCCO4)[C@@H]4CC[C@@H](C)[C@H]4C[C@@]2(COCc2cccc(C#N)c2)[C@]13C(=O)OC(c1ccccc1)c1ccccc1", "IFI": 2.33}, {"smiles": "Cc1ccc(NC(=O)Nc2ccc(Cl)c(C(F)(F)F)c2)cc1-c1ccc(C(=O)NCCN2CCOCC2)cc1", "IFI": 13.2}, {"smiles": "Clc1cccc(Nc2ccc3c(N4CCCCC4)ncnc3n2)c1", "IFI": 8.33}, {"smiles": "O=S(=O)(NCCN1CCCC1)c1ccc(-c2cccc(CNCCc3cccs3)c2)cc1", "IFI": 9.52}, {"smiles": "CCCCC(CC)CN1C(=O)C(c2ccccc2)(c2ccccc2)N=C1N", "note": "(centres undefined)", "IFI": 16.3}, {"smiles": "C=CC(C)C1OC(=O)c2cc(OC)cc(OC)c21", "note": "(centres undefined)", "IFI": 27}, {"smiles": "Cc1cc(C)c2ncc(C(=O)O)c(O)c2c1", "IFI": 1.46}, {"smiles": "O=c1[nH]ccc2nc(N[C@@H]3CCNC3)nc(Nc3ccc4c(c3)S(=O)(=O)CC4)c12", "IFI": 0}, {"smiles": "COC(=O)C(=C(C)C)N1C(=O)[C@@H](NC(=O)OCc2ccccc2)[C@H]1SS[C@@H]1[C@H](NC(=O)OCc2ccccc2)C(=O)N1C(C(=O)OC)=C(C)C", "IFI": 4.41}, {"smiles": "CCCCNc1nc(NCCCC)c2c(C)c(Cc3ccccc3)c(NCCCC)nc2n1", "IFI": 16.1}, {"smiles": "CC(=O)c1ccc(NC(=O)Nc2ccc3nccc(N4CCN(C)CC4)c3c2)cc1", "IFI": 0}, {"smiles": "COc1ccc(S(=O)(=O)NCC2CCCN(CCCCCNC(=O)/C=C/c3ccc(Cl)c(Cl)c3)C2)cc1", "note": "(centres undefined)", "IFI": 9.22}, {"smiles": "COc1ccc(C(=O)Nc2ccc(Cl)cc2C(=O)Nc2ccncc2)cc1", "IFI": 1.35}, {"smiles": "CC(=O)Nc1ccc(C(=O)Nc2cccc(-c3cccc(-c4nc5cc(C(F)(F)F)ccc5[nH]4)c3)c2)cn1", "IFI": 3.7}, {"smiles": "CC(C)C[C@H](NC(=O)c1cc2ccccc2s1)C(=O)N[C@H]1CCN(Cc2ccc(I)c(OC3CCN(C)C3)c2)C1", "note": "(some centres undefined)", "IFI": 16.7}, {"smiles": "CCNc1cc(C)nc(Nc2ccc(NS(=O)(=O)c3ccccc3)cc2)n1", "IFI": 20.4}, {"smiles": "Cc1cccc(-c2nn(-c3ccccc3)c3[nH]c(=O)c(CN4CCSCC4)cc23)c1", "IFI": 1.82}, {"smiles": "CC(C)NCc1ccc(OCc2cccc(COc3ccc(CNC(C)C)cc3I)c2)c(I)c1", "IFI": 17.6}, {"smiles": "OC(CNc1ccnc(Nc2ccc(Cl)cc2)n1)c1ccccc1C(F)(F)F", "note": "(centres undefined)", "IFI": 14.4}, {"smiles": "O=C(Nc1cccc(F)c1)NC1CCN(CCCCCNC(=O)C2CC2c2ccc(Cl)c(Cl)c2)CC1", "note": "(centres undefined)", "IFI": 11.5}, {"smiles": "Cc1cc(N[C@@H](Cc2ccccc2)C(=O)NCc2cccc(F)c2)nc(NCCc2ccccc2)n1", "IFI": 9.3}, {"smiles": "OC(CNc1ccnc(Nc2ccccc2)n1)c1ccc(C(F)(F)F)cc1", "note": "(centres undefined)", "IFI": 8.08}, {"smiles": "OCC1CCN(Cc2cccc(-c3ccc(-c4nc5cc(C(F)(F)F)ccc5[nH]4)s3)c2)CC1", "IFI": 2}, {"smiles": "Cc1cc(NCCC(=O)NCCOc2ccccc2)nc(NCCOc2ccccc2)n1", "IFI": 4.88}, {"smiles": "Cc1cc(SC(C)(C)C)cc2c(Cl)c(C(N)=O)cnc12", "IFI": 32.5}]}]}
